# Reference: PubChem BioAssay
# Active and inactive are the calls of the source. Unless noted, the rule behind the calls is not given here.
# Columns and labels:
# [1] = compound effects on lung adenocarcinoma cell viability – A549, calcein-AM fluorescence, 48 h, basal, profiling panel (AID 1162); details: higher = more signal; note: test concentration not given here
# [2] = compound effects on differentiated 3T3-L1 adipocyte viability – cell-based, 3T3-L1 adipocytes, calcein-AM fluorescence, 48 h, basal, profiling panel (AID 1163); details: 3T3-L1 adipocytes viability, higher = more signal; note: test concentration not given here
# [3] = compound effects on hepatocellular carcinoma cell viability – HepG2, calcein-AM fluorescence, 48 h, basal, profiling panel (AID 1164); details: higher = more signal; note: test concentration not given here
# [4] = compound effects on multiple myeloma cell viability – MM1S, calcein-AM fluorescence, 48 h, basal, profiling panel (AID 1165); details: higher = more signal;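 note: viability of MM1S multiple myeloma cells under basal unstimulated conditions; test concentration not given here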
# [5] = calcein-AM signal in unstimulated myeloma cells – cell-based, calcein-AM fluorescence, 48 h, PK04 Diversity Set, profiling panel (AID 1166); details: RPMI8226 myeloma viability, higher = more signal;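 note: cells grown under basal conditions without added stimulus; test concentration not given here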
# [6] = JC-1 mitochondrial signal, unstimulated HepG2 cells – cell-based, JC-1 fluorescence, 24 h, 100 nL compound, profiling panel (AID 1167); details: HepG2 mitochondrial potential, higher = more signal; note: test concentration not given here
# [7] = JC-1 mitochondrial signal, unstimulated adipocytes – cell-based, JC-1 fluorescence, 3T3-L1 adipocytes, 24 h, 100 nL compound, profiling panel (AID 1168); details: JC-1 mitochondrial fluorescence, higher = more signal, called active from +8 up or from −8 down; note: test concentration not given here
# [8] = JC-1 mitochondrial signal, unstimulated myeloma cells – cell-based, JC-1 fluorescence, RPMI8226, 24 h, 100 nL compound, profiling panel (AID 1169); details: JC-1 mitochondrial potential fluorescence, higher = more signal; note: test concentration not given here
# [9] = JC-1 mitochondrial signal, unstimulated MM1S myeloma – cell-based, JC-1 fluorescence, 24 h, 100 nL compound, profiling panel (AID 1170); details: MM1S mitochondrial potential, higher = more signal; note: test concentration not given here
# [10] = resazurin metabolic signal in A549 cells – cell-based, resazurin fluorescence, 24 h, PK04 Diversity Set, profiling panel (AID 1171); details: A549 viability, higher = more signal, called active from +8 up or from −8 down; note: test concentration not given here
# [11] = resazurin metabolic signal in HepG2 cells – cell-based, resazurin fluorescence, 24 h, PK04 Diversity Set, profiling panel (AID 1172); details: HepG2 viability, higher = more signal; note: test concentration not given here
# [12] = budding yeast growth changes without added modifier – OD600, strain BY4716, 24 h, basal condition, primary screen (AID 1173); details: S. cerevisiae BY4716 growth, OD600, 24 h; higher = more signal, called active from +8 up or from −8 down
# [13] = viability profiling in MM1S myeloma cells – cell-based, resazurin fluorescence, basal, 24 h, PK04 Diversity Set, profiling panel (AID 1174); details: higher = more signal, called active from +8 up or from −8 down; note: test concentration not given here
# [14] = target: Dihydroorotate dehydrogenase (quinone), mitochondrial (Plasmodium falciparum (isolate 3D7)) (UniProt Q08210); assay: inhibition of P. falciparum DHODH – biochemical, C-terminal His tag, absorbance 600 nm, primary screen (AID 1175); details: PfDHODH enzyme, DCIP absorbance 600 nm; higher = more signal, called active from +8 up or from −8 down;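 note: recombinant parasite enzyme with a five histidine tag at its C terminus; test concentration not given here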
# Chain of Dihydroorotate dehydrogenase (quinone), mitochondrial (Plasmodium falciparum (isolate 3D7)) (Q08210 whole entry, looked up): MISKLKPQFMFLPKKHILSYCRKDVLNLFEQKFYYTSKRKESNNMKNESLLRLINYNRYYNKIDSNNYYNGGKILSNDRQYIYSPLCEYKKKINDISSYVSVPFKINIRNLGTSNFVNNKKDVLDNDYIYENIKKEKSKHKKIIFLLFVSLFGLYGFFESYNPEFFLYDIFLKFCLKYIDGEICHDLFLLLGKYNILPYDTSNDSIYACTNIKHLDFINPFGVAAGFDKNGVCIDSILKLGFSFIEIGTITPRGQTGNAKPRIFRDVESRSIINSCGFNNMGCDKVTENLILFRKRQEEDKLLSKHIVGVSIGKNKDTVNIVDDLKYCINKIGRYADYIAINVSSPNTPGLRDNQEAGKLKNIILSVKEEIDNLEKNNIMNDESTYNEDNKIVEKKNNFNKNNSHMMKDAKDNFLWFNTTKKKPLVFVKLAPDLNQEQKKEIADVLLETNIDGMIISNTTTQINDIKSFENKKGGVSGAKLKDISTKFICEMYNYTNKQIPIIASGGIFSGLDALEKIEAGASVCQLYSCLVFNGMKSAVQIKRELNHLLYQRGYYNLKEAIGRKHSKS
# [15] = inhibition of PAO1 biofilm formation – strain PAO1, LB-PBS medium, absorbance 600 nm, primary screen (AID 1176); note: test concentration not given here; details: P. aeruginosa PAO1 growth/biofilm, A600, 12 h; higher = more signal
# [16] = growth modulation of vineyard yeast isolate – strain RM11-1a, OD600, basal, 24 h, primary screen (AID 1177);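 note: cultures grown under basal conditions with no added stressor; test concentration not given here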; details: S. cerevisiae RM11-1a growth, OD600, 24 h; higher = more signal, called active from +8 up or from −8 down
# [17] = growth of efflux-deficient E. coli DRC39 – strain DRC39, OD650, 24 h, E. coli filamentation inducers, primary screen (AID 1178);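 note: growth measured as culture turbidity by optical density at 650 nm; test concentration not given here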; details: E. coli DRC39 acrAB, higher = more signal, called active from +8 up or from −8 down
# [18] = growth of efflux-deficient E. coli DRC39 – strain DRC39, OD650, 48 h, E. coli filamentation inducers, primary screen (AID 1179);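 note: screen aims at cell division blockers that make cells filament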; details: E. coli DRC39 delta-acrAB growth, higher = more signal, called active from +8 up or from −8 down
# [19] = viability profiling in RPMI8226 myeloma cells – cell-based, resazurin fluorescence, basal, 24 h, PK04 Diversity Set, profiling panel (AID 1180); details: higher = more signal;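 note: RPMI8826 multiple myeloma cell line at 5000 cells per well; test concentration not given here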
# [20] = target: E3 ubiquitin-protein ligase XIAP (Homo sapiens) (UniProt P98170); assay: small molecules binding XIAP protein – biophysical, small-molecule microarray, fluorescence 635 nm, primary screen (AID 1181); details: higher = more signal;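 note: score merges 667 nm emission and signal to noise over triplicate slides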
# Chain of E3 ubiquitin-protein ligase XIAP (Homo sapiens) (P98170 whole entry, looked up): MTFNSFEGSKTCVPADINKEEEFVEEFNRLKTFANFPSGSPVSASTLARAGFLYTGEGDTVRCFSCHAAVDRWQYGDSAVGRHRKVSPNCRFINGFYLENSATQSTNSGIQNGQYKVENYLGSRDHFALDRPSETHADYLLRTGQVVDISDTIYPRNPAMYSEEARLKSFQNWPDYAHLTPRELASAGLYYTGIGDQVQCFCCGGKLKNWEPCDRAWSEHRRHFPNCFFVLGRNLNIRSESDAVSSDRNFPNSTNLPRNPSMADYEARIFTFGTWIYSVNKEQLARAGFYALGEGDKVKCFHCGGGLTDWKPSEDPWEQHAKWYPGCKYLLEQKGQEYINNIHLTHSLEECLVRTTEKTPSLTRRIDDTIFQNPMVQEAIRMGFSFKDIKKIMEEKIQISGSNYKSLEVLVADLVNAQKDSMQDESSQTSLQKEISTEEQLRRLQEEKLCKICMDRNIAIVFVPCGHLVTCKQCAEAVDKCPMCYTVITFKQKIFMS
Structure (SMILES),z-score [1],z-score [2],z-score [3],z-score [4],z-score [5],z-score [6],z-score [7],z-score [8],z-score [9],z-score [10],z-score [11],z-score [12],z-score [13],composite z-score [14],z-score [15],z-score [16],z-score [17],z-score [18],z-score [19],composite z-score [20]
C=CCN1C(=O)[C@@]2(CCC(=O)OC(C)(C)C)N=C(c3ccc(OCCCO)cc3)O[C@H]2c2ccccc21,-1.22,0.28,-2.35,-3.59,-3.97,-1.62,2.8 (inactive),-1.19,-2.57,-1.66 (inactive),-0.648,-1.23 (inactive),-3.26 (inactive),0.407 (inactive),1.77 (inactive),-0.169 (inactive),0.636 (inactive),-0.242 (inactive),-4.47,0.21
CN(C)CCCNC(=O)[C@@]1(c2ccc([N+](=O)[O-])cc2)CC(=O)N(CC23CC4CC(CC(C4)C2)C3)[C@@H]1c1ccc(CO)cc1,-3.74,0.0309,-5.05,-3.8,-4.03,-1.58,0.303 (inactive),-1.04,-2.33,-4.78 (inactive),-6.19,-16.2 (active),-8.92 (active),0.687 (inactive),0.472 (inactive),-8.93 (active),0.325 (inactive),-2.4 (inactive),-6.48,0.0896
CC=CC(O)C1C=CC2C(=O)N(c3ccccc3)C(=O)C2N1Nc1ccc([N+](=O)[O-])cc1 (stereo not given),-0.972,-1.3,0.196,0.459,0.471,-0.653,0.207 (inactive),0.592,-1.01,-0.0977 (inactive),-0.0211,0.0621 (inactive),-0.156 (inactive),-0.213 (inactive),0.71 (inactive),-0.372 (inactive),-1.19 (inactive),-0.279 (inactive),0.0388,-0.0807
C=C(/C=C/CNS(=O)(=O)c1ccc(C)cc1)[C@H](O)[C@H]1CCCN1S(=O)(=O)c1ccccc1[N+](=O)[O-],0.623,0.581,-0.291,-1.28,-0.264,-1.79,-0.221 (inactive),-0.525,-0.0633,0.594 (inactive),-0.0339,0.587 (inactive),0.113 (inactive),0.858 (inactive),-0.447 (inactive),1.41 (inactive),1.45 (inactive),0.579 (inactive),0.0925,-0.0582
CN1C(=O)C2C=CC(C(O)c3c(F)cccc3Cl)N(Nc3ccccc3)C2C1=O (stereo not given),-0.635,-0.924,-1.18,0.161,-1.42,-1.4,-0.144 (inactive),-0.725,0.302,-0.31 (inactive),-0.203,-1.03 (inactive),-0.682 (inactive),0.061 (inactive),0.627 (inactive),-0.284 (inactive),-1.11 (inactive),-0.618 (inactive),-0.679,0.0651
COCCCNC(=O)[C@]1(Cc2ccccc2N=[N+]=[N-])N=C(c2ccc(OCCCO)cc2)O[C@@H]1c1ccccc1N=[N+]=[N-],-0.795,0.0826,-3.44,-3.52,-3.99,-0.892,1.03 (inactive),-1.17,-2.71,-2.56 (inactive),-2.52,0.298 (inactive),-3 (inactive),-0.282 (inactive),1.07 (inactive),0.315 (inactive),0.342 (inactive),-0.435 (inactive),-2.76,-0.0332
O=C(CCCCCCC(=O)Nc1ccccc1)N/N=C/c1ccccc1,1.08,0.194,-0.371,-0.669,-0.419,-0.807,-0.498 (inactive),-0.045,-0.593,0.589 (inactive),0.327,0.141 (inactive),0.532 (inactive),-0.543 (inactive),0.437 (inactive),0.678 (inactive),0.83 (inactive),0.159 (inactive),0.718,0.248
CN1C(=O)[C@@]2(CCS(=O)(=O)c3ccccc3)N=C(c3ccc(OCCCO)cc3)O[C@H]2c2ccccc21,0.524,1.1,-0.0319,-0.624,-0.517,0.214,0.426 (inactive),-0.776,0.111,-0.254 (inactive),0.316,0.369 (inactive),0.718 (inactive),0.0865 (inactive),-0.469 (inactive),0.64 (inactive),0.606 (inactive),0.946 (inactive),-1.09,0.205
CCOC(=O)C1=C[C@@H](c2ccccc2)N(S(=O)(=O)c2ccc(C)cc2)[C@H]1c1cccc(Cl)c1,-1.17,0.452,-1.71,-1.33,-1.48,2.04,-0.591 (inactive),0.754,0.648,0.776 (inactive),-0.663,1.7 (inactive),-0.848 (inactive),-0.184 (inactive),-0.169 (inactive),2.1 (inactive),-0.823 (inactive),-0.777 (inactive),-1.64,-0.221
O=C1C[C@]2(c3ccc([N+](=O)[O-])cc3)C(=O)N(Cc3ccccc3)c3cc(CO)ccc3[C@H]2N1CC12CC3CC(CC(C3)C1)C2,0.376,-1.02,1.51,0.397,0.329,-0.821,0.286 (inactive),0.589,-1.02,-0.849 (inactive),-0.566,-0.0685 (inactive),-0.434 (inactive),-3.36 (inactive),0.848 (inactive),-0.268 (inactive),-0.22 (inactive),0.0276 (inactive),-0.717,-0.133
COC(=O)[C@@]1(Cc2ccc(OC)cc2)[C@H]2c3cc(C(=O)N(C)C)n(CCc4c[nH]c5ccc(O)cc45)c3C[C@H]2CN1C(=O)c1ccccc1,-1.66,-0.737,0.197,-1.98,-1.32,0.941,-0.966 (inactive),-0.564,-1.37,-1.33 (inactive),-0.855,1.29 (inactive),-1.64 (inactive),-0.568 (inactive),0.15 (inactive),0.599 (inactive),-0.135 (inactive),0.301 (inactive),-2.36,0.201
CCOC(=CC(=O)OC)CC(O)c1cccc(Cl)c1 (stereo not given),0.738,0.342,-0.0117,0.221,-1.15,0.363,0.0253 (inactive),-0.0603,-0.69,0.0735 (inactive),0.217,-8.62 (active),-0.0412 (inactive),-1.92 (inactive),0.16 (inactive),-2.91 (inactive),0.121 (inactive),1.08 (inactive),0.404,-0.0091
COc1ccc([Si](C)(C)[C@@H]2[C@@H](CCO)O[C@]3(C(=O)N(Cc4cccc(N5C(=O)c6ccccc6Oc6ccccc65)c4)c4ccccc43)[C@H]2C)cc1,-0.799,-0.472,-3.38,-1.89,-4.32,-0.192,0.614 (inactive),-0.954,-1.82,-1.82 (inactive),-1.11,1.02 (inactive),-4.32 (inactive),0.786 (inactive),1.64 (inactive),5.08 (inactive),1.89 (inactive),1.48 (inactive),-2.95,-0.177
COc1ccc([Si](C)(C)[C@H]2[C@H](CCn3cc([C@H](O)c4ccccc4)nn3)O[C@@]3(C(=O)N(Cc4cccc(N5C(=O)c6cccc7cccc5c67)c4)c4ccccc43)[C@@H]2C)cc1,-0.252,0.0344,-0.506,-0.342,-1.56,-0.411,-1.63 (inactive),-0.00407,-0.319,-0.884 (inactive),-0.717,0.807 (inactive),-1.98 (inactive),0.0064 (inactive),1.42 (inactive),0.378 (inactive),-0.0889 (inactive),-0.216 (inactive),-1.47,-0.0516
O=C1O[C@@H](c2ccccc2)[C@@H](c2ccccc2)N2[C@@H](c3ccccc3OCCO)[C@]3(C(=O)Nc4ccc(C#CCCO)cc43)[C@@H](C(=O)N3CCN(c4ncccn4)CC3)[C@H]12,0.246,0.986,-0.477,-0.315,-3.89,0.799,0.778 (inactive),-1.33,0.431,1.13 (inactive),0.261,1.73 (inactive),-0.901 (inactive),0.286 (inactive),0.393 (inactive),2.47 (inactive),0.245 (inactive),-0.289 (inactive),-1.7,-0.0622
CC(C)(C)OC(=O)CC[C@]1(C(=O)N2CCOCC2)N=C(c2ccc(OCCCO)cc2)O[C@H]1c1ccccc1,0.134,0.233,1.01,1.38,0.0928,0.839,0.453 (inactive),0.0149,-0.703,-0.743 (inactive),-0.149,-0.243 (inactive),-1.56 (inactive),-0.127 (inactive),-0.537 (inactive),-0.294 (inactive),0.301 (inactive),0.553 (inactive),0.48,0.0003
CC(C)N1CC=CC23O[C@@H]4C=CCOC(=O)[C@@H]4[C@H]2C(=O)N(C(C)CO)[C@@H]3C1=O (stereo not given in full),-0.327,-0.153,-0.719,1.15,-0.186,-0.664,-0.668 (inactive),-0.166,0.462,0.226 (inactive),0.629,0.433 (inactive),0.273 (inactive),-0.218 (inactive),0.578 (inactive),-0.603 (inactive),0.17 (inactive),-0.155 (inactive),0.0803,0.226
COc1cc2c(cc1O)C(C)N(Cc1cc3c(cc1Br)OCO3)CC2 (stereo not given),-0.279,0.453,-0.346,-0.981,-0.308,-0.378,0.168 (inactive),-0.481,0.71,-0.807 (inactive),-0.587,-0.272 (inactive),0.297 (inactive),-9.46 (active),-0.351 (inactive),0.526 (inactive),0.553 (inactive),0.0553 (inactive),0.538,-0.157
